Measurements: PubChem BioAssay AID463173 (ICCB-Longwood Screening Facility, Harvard Medical School, 2010)
Screen size: about 52,000 compounds; about 4,300 (8.3%) were called active. What follows is part of a selection rich in actives, with near analogues and random picks from the rest. Values without a mark were called inactive. No stated cut-off is given here; in the data, active means survival mostly below about 52% (no sharp cut-off); inactive means mostly above about 56%.

system: DeltatarO mutant; test: S. aureus survival, RN4220 and DeltatarO strains – OD600, teichoic acid synthesis inhibitors, primary screen (AID 463173); settings: S. aureus RN4220 wild type/DeltatarO growth, OD600, 18 h, hits give low values, screened at 18.75 µg/mL (by protocol)

SMILES	survival
O=C(CSCc1ccc(F)cc1)N1CCc2c([nH]c3ccccc23)C1c1ccccc1 (configuration not stated)	101%
CCOc1cc(C2c3c(-c4cc(C)ccc4O)n[nH]c3C(=O)N2CCCOC(C)C)ccc1O (configuration not stated)	90%
CC(=O)c1ccc(NC(=O)CCCc2nc(-c3cccc(C)c3)no2)cc1	69%
Cc1cccc(N(CC(=O)NCCSc2ccc(Cl)cc2)S(=O)(=O)c2ccccc2)c1C	49%
Cc1ccc(-c2cn3ccc(C)cc3n2)cc1	22% (active)
COc1ccc(CCNC(=O)CCCCn2c(=O)c3ccccc3n(Cc3cc(C)ccc3C)c2=O)cc1OC	108%
CC(=O)c1cccc(-n2c(=O)c3c4c(sc3n(CC(=O)Nc3ccccc3F)c2=O)CN(C(C)=O)CC4)c1	123%
COc1ccccc1C(=O)Nc1nnc2n1CCS2	69%
Cc1ccc(-n2c(=O)c3c(C)c(C(=O)N(C)C)sc3n(CC(=O)C(C)(C)C)c2=O)cc1C	107%
CC(C)(C)C1CCc2oc3ccc(NS(=O)(=O)c4ccc(C(=O)O)cc4)cc3c2C1 (configuration not stated)	16% (active)
Cc1ccc(C(=O)Nc2sc3c(c2C(=O)NCc2ccco2)CCC(C(C)(C)C)C3)cc1 (configuration not stated)	64%
O=C(Nc1ccc(F)cc1F)C(Cc1ccccc1)N1Cc2ccccc2C1=O (configuration not stated)	-4% (active)
CCc1nn(Cc2cc(C)ccc2C)c(=O)c2cc3cc(C)ccc3n12	95%
COc1ccc(CCN2C(=O)c3oc4cc(C)cc(C)c4c(=O)c3C2c2ccc(F)cc2)cc1OC (configuration not stated)	56%
Cc1ccc(S(=O)(=O)c2nc(-c3cccs3)oc2SC(C)C)cc1	66%
CCCNc1nc(Cl)nc(Cl)n1	62% (active)
COC(=O)CSc1nnc(-c2ccccc2)n1C	97%
O=S(=O)(Nc1ccc2nc[nH]c2c1)c1ccccc1	95%
O=C(O)CCC(=O)Nc1sc2c(c1C(=O)Nc1ccccc1)CCCCC2	92%
Cc1cccc(CC(=O)Nc2cccc(-c3nc4cccnc4s3)c2)c1	93%
COC(=O)c1cc(NC(=O)Cn2nc(-c3ccccc3)c3c(c2=O)CCCC3)cc(C(=O)OC)c1	24% (active)
Cc1cc(N2CCCCC2)nc2ccc(NC(=O)/C=C/c3ccccc3Cl)cc12	44% (active)
COc1ccc(C(=O)Nc2nnc(S(=O)(=O)N3CCC(C)CC3)s2)cc1OC	79%

SMILES	survival
CCOC(=O)c1ccccc1NC(=O)C1CCN(c2ncnc3c2nc2n3CCCCC2)CC1	62%
O=C(COCc1cc(-c2ccc3c(c2)OCO3)on1)Nc1cc(Cl)ccc1O	60%
Cc1cc2nc(-c3cccc(NC(=O)COc4ccc(C(C)C)cc4)c3)oc2cc1C	50%
CC(C)Oc1ccc(C(=O)NCc2cccnc2)cc1	70%
COCCNC(=O)c1ccc2c(c1)N(Cc1c(F)cccc1Cl)C(=O)c1ccccc1S2	78%
Cc1ccc(-n2c(SCC(=O)c3ccccc3)nc3c([nH]c4ccccc43)c2=O)cc1	-5% (active)
O=C(Nc1ccccc1F)C(c1ccccc1)N1Cc2ccccc2C1=O (configuration not stated)	72%
CCOC(=O)c1ccccc1NC(=O)CSc1nnc(CC)n2c1cc1occc12	63%
CN=CC1=C(O)C(C(=O)OC)C(C)(C)CC1=O (configuration not stated)	74%
CC1CCc2c(sc3nnn(CC(=O)Nc4cccc(C(F)(F)F)c4)c(=O)c23)C1 (configuration not stated)	70%
CCc1ccc(NC(=O)CSC2=Nc3ccccc3C3=NC(CC(=O)NC4CCCCC4)C(=O)N23)cc1 (configuration not stated)	86%
CC1CCC(NC(=O)C2(C)Cc3ccccc3C(=O)N2Cc2ccccc2Cl)CC1 (configuration not stated)	48%
CCc1ccccc1NC(=O)Cn1nc(C(F)(F)F)c2c1CCCC2	77%
Cc1ccccc1Nc1c(-c2cccc(O)c2)nc2ccc(Br)cn12	64%
COc1ccc2oc(=O)c(C(=O)Nc3ccc(C(=O)O)cc3)cc2c1	136%
COc1cccc(CNC(=O)CCn2c(=O)c3cccn3c3cccnc32)c1OC	98%
O=C(c1cc2ccccc2oc1=O)N(Cc1cccs1)Cc1cccs1	48%
O=S(=O)(c1ccc(Cl)cc1)c1nnn2c1nc(NCc1ccc3c(c1)OCO3)c1sccc12	69%
Cc1ccc(CNCc2c(C(=O)O)n(Cc3ccc(C)cc3)c3cc(C)ccc23)cc1	2% (active)
COc1ccc(CNC(=O)CCc2c(C)nc3c(c(C)nn3-c3ccccc3)c2C)cc1	78%
CC1CCN(C(=O)Cn2c(=O)oc3cc(S(=O)(=O)N4CCCCC4)ccc32)CC1	86%
CCOc1ccc(NC(=O)Cn2c(=O)n(-c3cccc(OC)c3)c(=O)c3c4c(sc32)CCCC4)cc1	95%
Cc1ccc2cccc(NC(=O)c3ccc(-c4cccc([N+](=O)[O-])c4)o3)c2n1	67%

SMILES	survival
COc1ccccc1CNC(=O)c1ccc2nc(CCc3ccccc3)oc2c1	83%
Cc1nn(C)c2c1c(-c1ccccc1)cc(=O)n2CC(=O)NC(C)(C)C	113%
COc1ccc(-c2cc(C(F)(F)F)nc(NCc3ccccc3)n2)cc1	-4% (active)
COc1cccc(CN(CCO)Cc2ccccc2)c1OC	91%
CCOC(=O)Cn1c(=O)n(CC2CCCO2)c2nc(-c3cccc(C)c3)nc(C(N)=O)c21 (configuration not stated)	79%
COc1ccc(Cl)cc1C(=O)Nc1sc2c(c1C(=O)OC(C)C)CCCC2	61%
CC(=O)c1ccc(NC(=O)CCc2nc(-c3ccc(C)cc3)no2)cc1	67%
Cc1nc2nc(SCC(=O)NC3CCC(C)CC3)nn2c(C)c1Cc1ccccc1 (configuration not stated)	92%
COc1cccc(CNc2sc3c(c2C(=O)Nc2ccc(OC)cc2OC)CCC3)c1	99%
O=C(NCCc1csc(-c2ccc(Cl)cc2)n1)c1cccs1	89%
CCc1ccc(CNc2nc3nc(C)c(Cc4ccccc4)c(=O)n3[nH]2)cc1	80%
CCN(CC)c1ccc(C(=O)N2CCC(c3ccncc3)CC2)cc1	88%
Cc1nn(-c2ccccc2)c(-n2cccc2)c1C(=O)N1CCN(c2ccccc2)CC1	83%
Cc1ccc2c(CN3CCN(Cc4ccccc4Cl)CC3)cc(=O)oc2c1	43%
COCCCNC(=O)C1CCN(Cc2nc(-c3ccc(OC)c(OC)c3)oc2C)CC1	88%
CC(C)NC(=O)C1CCN(C(=O)c2cc3sccc3n2Cc2ccc(Cl)cc2)CC1	65%
COC(=O)c1c(-c2cccs2)csc1NC(=O)COc1ccccc1	78%
CCc1ccc2c(c1)C1(NN=C(c3ccccc3)S1)C(=O)N2 (configuration not stated)	0% (active)
COc1ccc(Cn2c(CO)cnc2SCc2ccccc2)cc1	89%
COc1ccc2cc(CNc3ccc(OC)c(OC)c3)c(=O)n(CC(=O)Nc3ccc(C)cc3)c2c1	74%
Cc1ccc2nc(-c3ccc(Cl)c(NC(=O)c4cccnc4)c3)oc2c1	126%
CCOc1ccccc1CNS(=O)(=O)c1ccc2[nH]c(=O)ccc2c1	81%
CCc1cccc(NC(=O)Cn2nc(-c3ccc(OC)cc3)ccc2=O)c1	83%

SMILES	survival
CCN1CCN(Cc2c(O)ccc3c(=O)c(Oc4ccccc4C(C)C)c(C(F)(F)F)oc23)CC1	51% (active)
CCOc1cc(C2c3c(-c4ccccc4O)n[nH]c3C(=O)N2CCc2ccccc2)ccc1O (configuration not stated)	29% (active)
COc1ccccc1NC(=O)CSc1ncc2c(n1)-c1ccccc1N(Cc1ccccc1C)S2(=O)=O	101%
CCOc1ccc(NS(=O)(=O)c2ccc3[nH]cc(C(=O)NCC4CCCO4)c(=O)c3c2)cc1 (configuration not stated)	87%
CCCCCSc1nc2sc3c(c2c(=O)n1-c1ccc(OC)cc1)CCN(C(C)=O)C3	-18% (active)
CCCOc1ccc(C(=O)N(Cc2ccc(N(C)C)cc2)CC2CCCO2)cc1 (configuration not stated)	64%
CC1CCN(C(=O)CSc2n[nH]c(-c3ccc(F)cc3)n2)CC1	92%
CCN(CC)C(=O)N1c2ccccc2Sc2ccccc21	99%
Cc1ccc(S(=O)(=O)N2CCCc3cc(NC(=O)c4cccc(Cl)c4)ccc32)cc1	87%
Cc1ccc(C)c(Cn2nc(-c3cc(C)ccc3C)ccc2=O)c1	44%
Cc1ccc(-c2c(C(=O)NCCc3ccccc3)oc(=O)c3ccccc23)cc1	91%
O=C(CSc1nc(Nc2ccc(F)c(F)c2)c2ccccc2n1)c1ccc(Cl)cc1	101%
Cc1ccc(CNc2nc(-c3ccco3)nn2S(=O)(=O)c2ccc3ccccc3c2)cc1	115%
COc1ccc(-c2cc(C(=O)Oc3ccc(Cl)cc3)c3ccccc3n2)cc1	49% (active)
CC(C)NC(=O)c1ccc(Cn2c(SCc3ccc(F)cc3)nc3cccnc32)cc1	55%
CCOC(=O)c1cc(C)n(CC2CCC(C(=O)Nc3ccc(Cl)cc3)CC2)c1C (configuration not stated)	46% (active)
CCc1ccc(OCC(=O)Nc2c(C(=O)c3ccc(Br)cc3)oc3ccccc23)cc1	85%
COc1ccc(NC(=O)c2ccco2)cc1NC(=O)COc1ccccc1	45% (active)
CCCn1c(C(=O)OC)cc2c1ccn2C	78%
CCn1c(C(=O)NCc2ccccc2Cl)cc2sc(Cl)cc21	63%
COc1ccc(Br)cc1CNC(=O)c1cc2c(=O)n(C)c3ccccc3c2s1	94%
CC(C(=O)Nc1ccccc1C(F)(F)F)n1nc(-c2ccccc2)c2c(c1=O)CCCC2 (configuration not stated)	30% (active)
COc1ccc(-c2cc3nc(-c4ccc(C)cc4)cc(C(F)(F)F)n3n2)cc1	135%
